We go through 40 compounds from PubChem BioAssay (NCI).

The panel holds about 79,000 compounds, 15% with a hit somewhere; the sample as a whole holds those more often. Activity calls are given as the source filed them. Rule as the data show it: active = growth inhibition above about 70%; inactive = the rest.

The nature of the first experiment: NCI Yeast Anticancer Drug Screen. Data for the rad50 strain (AID 155).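 Also: 0% = growth of vehicle-only cultures of the same strain.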 The settings on record: S. cerevisiae rad50 strain growth inhibition; at 50.0 µM; active compounds read high. The gist of the method: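 DNA repair mutant yeast, compound exposure, growth read-out; inhibition is taken relative to vehicle.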
For `Cc1ccc(NC(=O)CC2C(=O)Nc3ccccc3S2=O)c(C)c1` (stereo not given), the growth inhibition is -7.85% (inactive).
For the compound `Nc1nc(-c2ccc3c(ccc4ccccc43)c2)cs1`, the growth inhibition was 7.6% (inactive).
On to `COC(=O)C(=O)CC(=O)CCn1ncc(Cl)c(Cl)c1=O`, for which the growth inhibition was -14.3% (inactive).
Same read-out and setting: as for `O=C(CCN1CCCCC1)c1cc2cc([N+](=O)[O-])ccc2oc1=O`, the figure is 55.1% (inactive); as for `CCOC(=O)C1CN(CCc2ccccc2)CCC1=O` (stereo not given), 30.9% (inactive); as for `NC(CCS(N)(=O)=O)C(=O)O` (stereo not given), -9.45% (inactive).
Same read-out and setting: in the case of `Cc1cc(C(N)=O)no1` it was 1.5% (inactive); in that of `BrC1CC2CCCCC2CC1Br` (stereo not given), -1.45% (inactive).
Still for that read-out and setting: in the case of `C1CCSCCCCSCCCCSCCCCSC1` it was 20.4% (inactive); in that of `O=c1[nH]c2cc(Cl)c([N+](=O)[O-])cc2c2ccccc12`, 15.1% (inactive).
Regarding `CC(C)(C)C(=O)O[C@H]1C=C[C@@H](O)[C@@H]2[C@H]1[C@@H]1C=C[C@H]2C1`, the growth inhibition is 28.1% (inactive).
Consider `Cc1cc(N=Nc2cc(Br)cc(Br)c2)cc(C)c1N`, for which the growth inhibition is 10.8% (inactive).
For the compound `CN1CCC(CC(O)(c2ccccc2)C2CCCCC2)C1` (stereo not given), the growth inhibition was -5.9% (inactive).
As for `CCc1ccccc1NC(C)=O`, the growth inhibition is -4.75% (inactive).
Consider `CC(C)(C)C(=O)Oc1ccc[nH]c1=O`, for which the growth inhibition was 23.4% (inactive).
On to `CC1=CC(=O)OC(=O)/C1=C/c1ccc(N(C)C)cc1`, for which the growth inhibition is -11.2% (inactive).
Same read-out and setting: in the case of `Cc1sc2c(c1C)C(=O)c1cccn1-2` it was 4.95% (inactive); in that of `CC1=NN(c2nc(N)nc(CCl)n2)CC1`, 11.1% (inactive).
Same read-out and setting: in the case of `O=C(CNS(=O)(=O)c1ccccc1)c1ccc(Cl)cc1Cl` it was 31.6% (inactive); in that of `O=C(NCc1cccnc1)Nc1cccc2c(NC(=O)NCc3cccnc3)cccc12`, -17.1% (inactive); in that of `Nc1c(I)cc(C(=O)O)c(O)c1I`, 2.45% (inactive).
`CC(C)=CCC\C(C)=C/C=C/C(C)=C\C=C\C(C)=C/C=C/C=C(C)\C=C\C=C(C)/C=C/C=C(/C)CCC=C(C)C`: the growth inhibition is 7.15% (inactive).
As for `S=c1cc(S)sc2c1c(=S)sc1nc3ccccn3c(=S)c12`, the growth inhibition is -2.35% (inactive).
Same read-out and setting: as for `NS(=O)(=O)c1cc2c(cc1Cl)NC(C(=O)NNC(=O)c1ccncc1)=NS2(=O)=O`, the figure is -1.6% (inactive); as for `CC1CCN(C(=O)Nc2ccccc2)CC1`, -7.1% (inactive); as for `CCOc1nc(N)nc(C)c1N=Nc1ccccc1OC`, 12.7% (inactive).
Regarding `COc1cc(/C=N/NC(=O)Cc2cccc3ccccc23)ccc1O`, the growth inhibition is 21.1% (inactive).
Turning to `CCOC(=O)NC(=Cc1ccccn1)c1ccc(Cl)cc1` (mixture of isomers), the growth inhibition was 7.7% (inactive).
Consider `COC(=O)[C@]1(C)CCC[C@]2(C)C3=C[C@@H](O)[C@@]4(C(C)C)O[C@H]4[C@]3(O)CC[C@@H]12`, for which the growth inhibition was -17.9% (inactive).
On to `CC(=O)CC(=O)Nc1ccc(NC(=O)CC(C)=O)cc1`, for which the growth inhibition was -13.5% (inactive).
As for `CC(=NNC(=S)Nc1ccccc1)c1cccc(C(C)=NNC(=S)Nc2ccccc2)n1`, the growth inhibition was -7.4% (inactive).
On the same count and under the same terms, in the case of `COc1ccccc1NC(=S)NCCO` it was 7.25% (inactive).
Same read-out and setting: in the case of `CCOC(=O)c1c[nH]c2cc(Cl)ccc2c1=O` it was 3.85% (inactive).
On to `O=c1[nH]cc(S)c(=O)[nH]1`, for which the growth inhibition is 15.8% (inactive).
As for `CN(C)CCn1cnc2sc3ccccc3c21`, the growth inhibition is -8.35% (inactive).
`Nc1c(OCc2ccccc2)cccc1C(=O)O`: the growth inhibition was -7.1% (inactive).
On the same count and under the same terms, in the case of `CC(=O)C1C(=O)C(=O)N(CCN2C(=O)C(=O)C(C(C)=O)C2=O)C1=O` (stereo not given) it was -12.4% (inactive).
On the same count and under the same terms, as for `CC(=Nc1ccccc1)Nc1ccccc1`, the figure is -5.45% (inactive); as for `O=[N+]([O-])c1ccc(Br)cc1`, -6.5% (inactive); as for `CS(=O)(=O)OC1C(O)C(O)OC(CO)C1O` (stereo not given), -18.4% (inactive).

The nature of the next experiment: NCI Yeast Anticancer Drug Screen. Data for the mec2-1 strain (AID 157). Conditions: S. cerevisiae mec2-1 strain, at 50.0 µM, active compounds read high. The gist of the method: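 mec2-1 yeast strain, carrying an alteration in DNA damage repair or cell cycle control, was exposed to compounds; growth inhibition was measured relative to vehicle-treated controls.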
For the compound `Cc1ccc(NC(=O)CC2C(=O)Nc3ccccc3S2=O)c(C)c1` (stereo not given), the growth inhibition is -24.9% (inactive).
The same measure, in the same setting: in the case of `Nc1nc(-c2ccc3c(ccc4ccccc43)c2)cs1` it was 15.5% (inactive); in that of `COC(=O)C(=O)CC(=O)CCn1ncc(Cl)c(Cl)c1=O`, -25.4% (inactive).
As to `O=C(CCN1CCCCC1)c1cc2cc([N+](=O)[O-])ccc2oc1=O`, the growth inhibition is 29.6% (inactive).
Same read-out and setting: as for `CCOC(=O)C1CN(CCc2ccccc2)CCC1=O` (stereo not given), the figure is -8.65% (inactive); as for `NC(CCS(N)(=O)=O)C(=O)O` (stereo not given), -5.3% (inactive); as for `Cc1cc(C(N)=O)no1`, -2.55% (inactive).
Still for that read-out and setting: as for `BrC1CC2CCCCC2CC1Br` (stereo not given), the figure is 22.3% (inactive); as for `C1CCSCCCCSCCCCSCCCCSC1`, 18% (inactive); as for `O=c1[nH]c2cc(Cl)c([N+](=O)[O-])cc2c2ccccc12`, -7.35% (inactive).
Still for that read-out and setting: in the case of `CC(C)(C)C(=O)O[C@H]1C=C[C@@H](O)[C@@H]2[C@H]1[C@@H]1C=C[C@H]2C1` it was 41.6% (inactive).
Take `Cc1cc(N=Nc2cc(Br)cc(Br)c2)cc(C)c1N`: the growth inhibition was 1.3% (inactive).
The same measure, in the same setting: in the case of `CN1CCC(CC(O)(c2ccccc2)C2CCCCC2)C1` (stereo not given) it was -14.1% (inactive).
As for `CCc1ccccc1NC(C)=O`, the growth inhibition was -16.4% (inactive).
Same read-out and setting: as for `CC(C)(C)C(=O)Oc1ccc[nH]c1=O`, the figure is -13.9% (inactive).
As for `CC1=CC(=O)OC(=O)/C1=C/c1ccc(N(C)C)cc1`, the growth inhibition was 33.8% (inactive).
As to `Cc1sc2c(c1C)C(=O)c1cccn1-2`, the growth inhibition was -27.8% (inactive).
As for `CC1=NN(c2nc(N)nc(CCl)n2)CC1`, the growth inhibition is 6.35% (inactive).
As for `O=C(CNS(=O)(=O)c1ccccc1)c1ccc(Cl)cc1Cl`, the growth inhibition is 36.2% (inactive).
As to `O=C(NCc1cccnc1)Nc1cccc2c(NC(=O)NCc3cccnc3)cccc12`, the growth inhibition was -6.3% (inactive).
Take `Nc1c(I)cc(C(=O)O)c(O)c1I`: the growth inhibition was -26.6% (inactive).
On the same count and under the same terms, in the case of `CC(C)=CCC\C(C)=C/C=C/C(C)=C\C=C\C(C)=C/C=C/C=C(C)\C=C\C=C(C)/C=C/C=C(/C)CCC=C(C)C` it was -30.8% (inactive); in that of `S=c1cc(S)sc2c1c(=S)sc1nc3ccccn3c(=S)c12`, 28.6% (inactive).
On to `NS(=O)(=O)c1cc2c(cc1Cl)NC(C(=O)NNC(=O)c1ccncc1)=NS2(=O)=O`, for which the growth inhibition is -16.5% (inactive).
As to `CC1CCN(C(=O)Nc2ccccc2)CC1`, the growth inhibition is -17.2% (inactive).
`CCOc1nc(N)nc(C)c1N=Nc1ccccc1OC`: the growth inhibition was 9.05% (inactive).
On the same count and under the same terms, as for `COc1cc(/C=N/NC(=O)Cc2cccc3ccccc23)ccc1O`, the figure is 9.5% (inactive); as for `CCOC(=O)NC(=Cc1ccccn1)c1ccc(Cl)cc1` (mixture of isomers), -3.1% (inactive); as for `COC(=O)[C@]1(C)CCC[C@]2(C)C3=C[C@@H](O)[C@@]4(C(C)C)O[C@H]4[C@]3(O)CC[C@@H]12`, -29.3% (inactive).
Still for that read-out and setting: as for `CC(=O)CC(=O)Nc1ccc(NC(=O)CC(C)=O)cc1`, the figure is -30.9% (inactive); as for `CC(=NNC(=S)Nc1ccccc1)c1cccc(C(C)=NNC(=S)Nc2ccccc2)n1`, -7.55% (inactive); as for `COc1ccccc1NC(=S)NCCO`, 8.7% (inactive).
Still for that read-out and setting: in the case of `CCOC(=O)c1c[nH]c2cc(Cl)ccc2c1=O` it was 30.5% (inactive); in that of `O=c1[nH]cc(S)c(=O)[nH]1`, -28.4% (inactive).
In the case of `CN(C)CCn1cnc2sc3ccccc3c21`, the growth inhibition was -15.5% (inactive).
For `Nc1c(OCc2ccccc2)cccc1C(=O)O`, the growth inhibition is -9.5% (inactive).
For the compound `CC(=O)C1C(=O)C(=O)N(CCN2C(=O)C(=O)C(C(C)=O)C2=O)C1=O` (stereo not given), the growth inhibition is -0.8% (inactive).
On the same count and under the same terms, as for `CC(=Nc1ccccc1)Nc1ccccc1`, the figure is 3.3% (inactive).
Same read-out and setting: as for `O=[N+]([O-])c1ccc(Br)cc1`, the figure is -14.2% (inactive); as for `CS(=O)(=O)OC1C(O)C(O)OC(CO)C1O` (stereo not given), 12.9% (inactive).
